Compounds with a hit are over-represented: about 1.9% of the library has one in this group of screens.
SK-BR-3 tox 24h: SK-BR-3 proliferation inhibitors, primary screen, cell-based, human, 24 h. SK-BR-3 viability, CellTiter-Glo ATP luminescence; hits give low values. viability, % at 10 µM. 41,000 compounds, 0.47% hits. AID 847, 2007;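 active = viability at or below the median of all test compounds minus 3 SD, in both replicates if run twice, cut at about 45% in these data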;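 also: 100% = median untreated cell wells and 0% = median positive control drug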
HER2 expr 66K: inhibitors of Her2 protein expression, primary screen, SKBR-3 cells, AlphaScreen, 66K library; Receptor tyrosine-protein kinase erbB-2 (Homo sapiens), P04626; SKBR-3 HER2 protein level, 18-24 h; hits give low values; HER2 level % of control, % at 10 µM; 65,000 compounds, 0.69% hits; AID 645, 2007;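 active = HER2 level under 5% of the carrier-only control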;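 also: 100% = DMSO carrier and 0% = 500 nM PU-H71 HSP90 inhibitor; lower value means stronger loss of Her2 protein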
Target sequence (P04626 whole entry, looked up): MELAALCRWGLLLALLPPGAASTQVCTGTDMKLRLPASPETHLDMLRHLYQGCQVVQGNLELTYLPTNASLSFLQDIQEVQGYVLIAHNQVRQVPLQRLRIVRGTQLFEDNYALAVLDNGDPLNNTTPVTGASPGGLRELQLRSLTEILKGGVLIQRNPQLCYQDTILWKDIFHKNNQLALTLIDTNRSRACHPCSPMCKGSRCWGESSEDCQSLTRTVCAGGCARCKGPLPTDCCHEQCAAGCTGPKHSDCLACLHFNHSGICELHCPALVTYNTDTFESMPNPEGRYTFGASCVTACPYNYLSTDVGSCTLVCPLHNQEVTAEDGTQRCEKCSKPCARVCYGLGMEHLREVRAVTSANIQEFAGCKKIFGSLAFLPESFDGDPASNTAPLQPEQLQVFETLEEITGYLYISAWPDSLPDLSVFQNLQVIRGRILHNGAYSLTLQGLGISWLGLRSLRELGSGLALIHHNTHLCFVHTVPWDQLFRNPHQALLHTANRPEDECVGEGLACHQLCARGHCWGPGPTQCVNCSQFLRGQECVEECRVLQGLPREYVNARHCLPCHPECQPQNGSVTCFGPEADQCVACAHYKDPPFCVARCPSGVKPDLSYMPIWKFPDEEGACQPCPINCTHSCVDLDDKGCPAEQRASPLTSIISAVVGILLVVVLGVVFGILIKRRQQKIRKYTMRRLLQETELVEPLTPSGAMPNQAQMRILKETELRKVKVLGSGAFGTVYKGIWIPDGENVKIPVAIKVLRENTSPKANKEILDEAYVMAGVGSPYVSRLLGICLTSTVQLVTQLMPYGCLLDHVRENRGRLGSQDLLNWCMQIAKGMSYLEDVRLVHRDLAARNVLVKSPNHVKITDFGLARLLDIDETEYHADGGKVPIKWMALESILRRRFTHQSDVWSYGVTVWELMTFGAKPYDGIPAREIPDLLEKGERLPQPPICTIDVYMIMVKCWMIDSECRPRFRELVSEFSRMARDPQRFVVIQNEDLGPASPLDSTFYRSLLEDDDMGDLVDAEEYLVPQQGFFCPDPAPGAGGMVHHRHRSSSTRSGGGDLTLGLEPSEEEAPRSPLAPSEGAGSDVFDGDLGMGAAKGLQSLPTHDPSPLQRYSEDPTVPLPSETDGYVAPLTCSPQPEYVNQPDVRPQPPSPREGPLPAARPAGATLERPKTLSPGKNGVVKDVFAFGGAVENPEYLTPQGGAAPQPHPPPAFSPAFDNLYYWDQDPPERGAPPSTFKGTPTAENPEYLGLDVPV
Jurkat viability: cytotoxicity toward Jurkat T cells, primary screen, cytotoxicity control, cell-based, Jurkat E6.1, 60K MLSMR library. Jurkat E6.1 viability, ATP luminescence, 48 h. inhibition, % at 4 µM. 56,000 compounds, 1.2% hits;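 active = inhibition above the mean inhibition of all tested compounds plus 3 SD, cut at about 28% in these data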
An asterisk follows results filed as active; . = no result given.

SMILES | SK-BR-3 tox 24h | HER2 expr 66K | Jurkat viability
COc1cc(C)c(S(=O)(=O)n2ccc(C)n2)cc1C | . | 100 | .
CN1CCN(CC(=O)N2CCn3c4c(c5cc(C6CCCCC6)ccc53)CCCC42)CC1 (stereo unspecified) | . | -16* | 6
COc1ccc(-n2cnnc2SCC(=O)c2ccc(S(=O)(=O)N3CCOCC3)cc2)cc1 | . | 97 | -9
O=C(CN1CCCN(S(=O)(=O)c2ccc(Br)cc2)CC1)Nc1ccc2cn[nH]c2c1 | 89 | 84 | 0
CCC(=O)Nc1nnc(-c2ccco2)o1 | . | 83 | -4
N#C/C=C1/NC(=O)c2ccccc2S1 | . | 90 | -3
N#CC1=C(N)OC2=C(C(=O)CCC2)C1Cc1ccccc1 (stereo unspecified) | 86 | 145 | -2
O=c1cc(-c2c(F)c(F)c(F)c(F)c2F)oc2c(F)c(F)c(F)c(F)c12 | 34* | . | .
Cc1cc(NC(=O)CSc2nc3c(c(=O)n2-c2ccc(Br)cc2)SCC3)no1 | 40* | 25 | 2
CC(=O)N1CCc2c(sc(NC(=O)c3ccc4c(c3)OCCO4)c2C#N)C1 | . | 68 | 88*
CCCCOc1ncnc2c1[nH]c1ccccc12 | 86 | 91 | 76*
O=C(O)c1ccc(Cl)c(S(=O)(=O)NCc2ccco2)c1 | . | 60 | -1
COc1ccc(C(C(=O)OC(C)CN(C)C)c2ccccc2)cc1 (stereo unspecified) | . | 123 | 0
N#CC1=C2SCN(c3ccccc3)CN2C(=O)CC1c1c(Cl)cccc1Cl (stereo unspecified) | . | 68 | 6
Cc1nn2c(-c3ccncc3)nnc2c2ccccc12 | 85 | 98 | 8
COc1cccc(-c2cc(C(=O)Nc3cc(OC)c(OC)c(OC)c3)no2)c1 | 110 | 67 | 67*
COc1ccc(NC(=O)Cn2nnc(-c3ccccc3NC(=O)c3ccco3)n2)cc1 | 28* | 59 | -1
CCC(Sc1nc2ccccc2c(=O)n1CC1CCCO1)C(=O)NCc1cccnc1 (stereo unspecified) | . | 93 | .
COC(=O)c1[nH]c2ccc(C)cc2c1NC(=O)CCN1CCN(C2CCCCC2)CC1 | 94 | 91 | -3
CCCOc1ccc(OC(=O)c2ccc(Br)o2)cc1 | 97 | 127 | 0
O=C(CSc1nc2ccccc2s1)Nc1ncccn1 | 89 | 85 | 0
CC1=C(C)C(=O)NC(Nc2nc(C)c3cc(C)cc(C)c3n2)N1 (stereo unspecified) | . | -14* | -1
CCc1ccc(C2CC(c3ccc(C)cc3)n3nc(N)nc3N2)cc1 (stereo unspecified) | . | 113 | 4
Cc1nn2c(-c3ccco3)nnc2c2ccccc12 | 125 | -1.1* | 8
CCN(CC(=O)NC1CCCCCC1)S(=O)(=O)c1ccccc1 | 94 | -28* | 3
SMILES | SK-BR-3 tox 24h | HER2 expr 66K | Jurkat viability
COc1cccc(-c2nc(C(N)=O)c3[nH]c(=O)n(-c4cccc(Cl)c4)c3n2)c1OC | . | 97 | -9
CCOP(=O)(c1ccc(N(C)C)cc1)C(O)c1c(Cl)cccc1Cl (stereo unspecified) | 75 | -16* | 3
O=C(c1n[nH]c(=O)c2ccccc12)N1CCN(c2ccc(F)cc2)CC1 | . | 97 | -7
O=C(CCNc1ccc(F)c(Cl)c1)c1ccco1 | . | 91 | 65*
CCN(CC)CCCNC(CC(=O)O)C(=O)O (stereo unspecified) | 48 | 103 | -6
O=c1c2c3c(sc2n2cnnc2n1-c1ccccc1)N(Cc1ccccc1)CCC3 | 105 | 102 | 2
CCOC(=O)c1c(C)oc2c1c(C=NC1CCS(=O)(=O)C1)c(O)c1ccccc12 (stereo unspecified) | 56 | 63 | 2
CCOC(=O)N1CCN(C(=O)c2ccc3c(c2)sc2nc(-c4ccc(OC)cc4)cn23)CC1 | . | 94 | -3
Cc1ccc(-c2nc3ccccc3[nH]2)cc1NC(=O)c1ccco1 | . | 84 | 5
COc1ccc(-c2nc(C(N)=O)c3[nH]c(=O)n(-c4cccc(Cl)c4)c3n2)cc1OC | . | -12* | -5
COc1ccccc1NC(=O)Cn1cnc2sc(C(=O)NCc3ccco3)c(C)c2c1=O | . | 96 | .
Cc1ccc(-n2nnnc2SC(C)C(N)=O)c(C)c1 (stereo unspecified) | . | 84 | 5
CCCCCCOC(=O)C(C#N)c1nc2ccccc2nc1N1CCCCC1 (stereo unspecified) | 97 | 93 | -2
CC(C)(C)c1cc(C(c2cccnc2)N2CCN(CCO)CC2)cc(C(C)(C)C)c1O (stereo unspecified) | . | -15* | -2
CC1CCCN(S(=O)(=O)c2ccc(C(=O)Nc3nnc(-c4ccccc4Cl)o3)cc2)C1 (stereo unspecified) | 112 | 63 | 2
CCn1c(SCC(=O)C(C)(C)C)nnc1-c1cnccn1 | . | -19* | 6
O=C(CN1C(=O)c2ccccc2C1=O)OCN1C(=O)c2ccccc2C1=O | 83 | 93 | .
O=C(O)c1ccc(N2CCCCC2)cc1 | . | 91 | -13
CCOCCCNc1ncnc2c1[nH]c1ccccc12 | 93 | 82 | 26
COc1ccc(C(=O)c2ccc(N(C)C)cc2)c(OC)c1 | 69 | 65 | 81*
Cc1cccc(NC(=O)c2cc(-c3ccco3)nc3ccccc23)n1 | . | 83 | 5
COc1cc(C2Nc3ccc4ncccc4c3C3=C2C(=O)CCC3)cc(OC)c1O (stereo unspecified) | 94 | 51 | 71*
CCC1CCCCN1S(=O)(=O)c1ccc(C(=O)Nc2nnc(-c3cccs3)o2)cc1 (stereo unspecified) | 71 | 90 | 82*
O=C1C2=C(SCCS2)C(=O)N1CCCO | 105 | 1.1* | 0
Cc1c(NC(=O)CSc2nc(-c3ccco3)cc(C(F)(F)F)n2)c(=O)n(-c2ccccc2)n1C | 93 | 90 | -17
SMILES | SK-BR-3 tox 24h | HER2 expr 66K | Jurkat viability
O=C(CC(=O)c1ccccc1O)c1cccc(F)c1 | . | 37 | 69*
O=C(Cn1c(=O)n(CCCC(=O)NC2CCCC2)c(=O)c2ccccc21)NCCC1=CCCCC1 | 61 | 64 | -1
O=C1NC(c2ccccc2)(C(F)(F)F)C(=O)N1Cc1cccnc1 (stereo unspecified) | 91 | 84 | 1
O=C(COC(=O)c1ccccn1)NCCCc1ccccc1 | . | 86 | -3
CCCC(=O)Nc1nc2ccc(S(=O)(=O)N3CCCCC3)cc2s1 | . | 59 | 79*
CC1(C(=O)NC2CCCCCCC2)CCC(=O)N1Cc1cccnc1 (stereo unspecified) | . | 121 | -1
COc1ccc(CN=CC2=C(O)CNC2=O)cc1OC | 92 | 89 | -1
COc1ccc(CNC(=O)c2cc3c(C)nc4ccccc4c3o2)c(OC)c1 | . | 83 | 60*
N#CCCN(C1CCCCC1)S(=O)(=O)CCOc1ccccc1 | 121 | 105 | 6
O=C1C2=C(SCCS2)C(=O)N1c1ccccc1 | . | 105 | 1
COCCOC(=O)c1[nH]c2c(c1C)C(=O)CC(c1ccccc1)C2 (stereo unspecified) | . | 54 | .
COc1ccc(C(=O)c2ccc(OC)c(OC)c2)cc1OC | 104 | 125 | -3
CC1=CCC2(CO)COC(c3ccccc3O)C1C2 (stereo unspecified) | . | 105 | -4

Screening results (PubChem BioAssay)
